Assay results published in PubChem BioAssay AID651995 (Sanford-Burnham Center for Chemical Genomics, 2013).
Hit rate of the full screen: of about 2,500 compounds, about 480 (19%) were called active. These entries were drawn from the full list. Unmarked numbers belong to inactive results.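 How the source made its calls: active means mean inhibition above about 25% (limit read from the data); inactive means the rest.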

Assay: Wnt3a reporter signal inhibition, confirmation, counter-screen for Gli-SUFU antagonist project, Wnt-LIGHT cells, luminescence, single concentration (AID 651995)
Details: Wnt3a-driven luciferase reporter, at 6.25 µM, active compounds read high

| SMILES | inhibition |
| --- | --- |
| Cc1ccc(O)c(NC(=O)COc2cc(C)ccc2C)c1 | -3.69% |
| Cc1cc(NC(=O)c2cccc(N3C(=O)CCC3=O)c2)no1 | 66% (active) |
| COc1cccc2cc(C(N)=O)/c(=N\NC(=O)c3ccccc3)oc12 | -3.11% |
| O=C(NCCOCc1ccc(Cl)cc1)c1ncn[nH]1 | 33.3% (active) |
| CC(C)Oc1ccc(CN2CCC(n3nccc3NC(=O)c3cccnc3)CC2)cc1 | -35.7% |
| O=C(O)c1ccc(N/N=C/c2ccc3ncccc3c2)cc1 | 95% (active) |
| Cc1cccc2nc(CSc3nc4[nH]ncc4c(=O)n3-c3cccc(Cl)c3)cc(=O)n12 | 33.2% (active) |
| Cc1ccc(-c2nc3c(cnn3-c3ccccc3)c(=O)o2)cc1 | 4.18% |
| CCN(CCO)C(=S)Nc1cc(C(=O)OC)ccc1C(=O)OC | -4.1% |
| O=C(CN1CCN(S(=O)(=O)c2cc(Cl)ccc2Cl)CC1)c1ccc(O)c(O)c1 | 73.7% (active) |
| COc1cc(C(=O)OC(C)C(=O)NCC2CCCCC2)cc(NC(=O)c2ccco2)c1OC (stereo unspecified) | -76.6% |
| COC(=O)c1ccccc1NC(=O)C1(S(=O)(=O)c2ccc(Cl)cc2)CC1 | -1.78% |
| CCOC(=O)c1cnc(-n2nc(C)cc2C)nc1NNc1cc(C)nc(-c2ccccc2)n1 | 40.7% (active) |
| CNc1nnc(-c2ccco2)s1 | -3.08% |
| CN(NC(=O)c1ccccc1F)c1nc(C(F)(F)F)nc2ccccc12 | -20% |
| CC1(C)Cc2ccccc2/C(=C/C(=O)c2ccccc2)N1 | 9.91% |
| COc1ccc(NS(=O)(=O)c2ccc(N3CCN(CCO)CC3)c([N+](=O)[O-])c2)cc1 | 26.4% (active) |
| COc1ccccc1N1CCN(Cc2cc(OC)c3c(c2)OCO3)CC1 | -25% |
| COc1ccc2nc(SCC(=O)Nc3c(C)cc(C)cc3C)[nH]c2c1 | -15% |
| Cc1ccc(C)c(S(=O)(=O)N2CCN(c3ncnc4sccc34)CC2)c1 | 11.2% |
| CN(C)CCN(C(=O)C1CCCCC1)c1nc2cc3c(cc2s1)OCO3 | -21.9% |
| COc1ccc(NC(=O)[C@H](NC(=O)[C@@H]2Cc3ccccc3CN2)c2ccccc2)cc1 | -2.11% |
| c1ccc(-n2nnnc2N2CCOCC2)cc1 | -14.5% |

| SMILES | inhibition |
| --- | --- |
| COc1cccc(-n2cc(C(=O)O)c3ccccc3c2=O)c1 | 20.7% |
| CSc1ncccc1C(=O)Nc1nc2ccc(F)cc2s1 | 81.3% (active) |
| CCOc1cccc(/C=N/NC(=S)NCCN2CCOCC2)c1O | -21.9% |
| CCN(CC)CCNC(=O)c1ccc(NC(=O)c2cc(-c3ccncc3)nc3ccccc23)cc1 | -2.49% |
| C=CCn1c(SCC(=O)CC(=O)OCC)nc2cc(C(=O)N3CCC(C(N)=O)CC3)ccc2c1=O | -31.2% |
| CCCC1=Nc2cc(C(=O)NCc3ccco3)ccc2Sc2ccccc21 | -23.7% |
| CN(C)C(CNC(=O)Cc1ccc([N+](=O)[O-])cc1)c1ccccc1 (stereo unspecified) | -27% |
| CC1(C)CC(=O)c2c(n(S(=O)(=O)c3ccccc3)c3ccc(NS(=O)(=O)c4ccccc4)cc23)C1 | 13.1% |
| O=C1/C(=C\c2cccnc2)CN(Cc2ccccc2)C/C1=C\c1cccnc1 | -9.32% |
| c1c2c(cc3sc(N4CCCCC4)nc13)OCCO2 | 85.8% (active) |
| COc1ccc(C(=O)NC2CCCc3c2cnn3-c2cccc(C)c2C)c(OC)n1 (stereo unspecified) | 24.6% |
| COc1ccc(OC)c(/C=N/NC(=O)c2ccc[n+](CC(=O)c3ccccc3)c2)c1 | 2.64% |
| COc1ccc2c(C)cc3nnnn3c2c1 | -7.11% |
| NC(N)=Nc1nc(-c2ccccc2)c2cc(Cl)ccc2n1 | -5.22% |
| CCCOc1ccccc1C1CC(=O)Nc2cc3c(cc21)OCO3 (stereo unspecified) | -18.6% |
| NS(=O)(=O)c1ccc(CCNC(=O)CCCn2c(SCC(=O)N3CCCC3)nc3ccsc3c2=O)cc1 | -9.95% |
| O=C(Nc1cccc(S(=O)(=O)Nc2ccc(Cl)cc2)c1)c1ccc2c(c1)OCCO2 | -22.2% |
| CCCOc1ccc(Cc2c(Cl)nc(SC)nc2NC)cc1 | 26.9% (active) |
| CC1CC2=C(CC1/C=N/NC(N)=S)C(C)(C)CCC2 (stereo unspecified) | 21.2% |
| COc1ccccc1C1C2=C(COC2=O)Nc2cc3c(cc21)OCO3 (stereo unspecified) | -30.9% |
| CC(=O)OCCC(C)C | -9.39% |
| CN(C)CCSc1nc(N)c2c3c(sc2n1)COC(C)(C)C3 | -37.2% |
| Nc1ccc(C(=O)N2CCN(S(=O)(=O)c3ccc(Cl)cc3)CC2)cc1[N+](=O)[O-] | -13.1% |

| SMILES | inhibition |
| --- | --- |
| CC[n+]1c(C)n(-c2ccccc2)c2ccc(NC(C)=O)cc21 | 43.4% (active) |
| CC(C)c1ccc(OCC(O)CN2CCN(c3ccccn3)CC2)cc1 (stereo unspecified) | -70.7% |
| COc1ccc(/C=N/N=C2/C(=O)Nc3ccccc32)cc1O | -23.9% |
| COC(=O)c1ccc(CSc2nnc(N)s2)o1 | -4.51% |
| CC1(C)CC2CC(C)(CN2c2ncnc3ccc(Br)cc23)C1 (stereo unspecified) | 19% |
| CCCc1nc(N)nc2c1C(=O)CC(C)(C)C2 | 9.89% |
| C/C(=N\NC(=O)Cc1ccc(Cl)cc1)c1ccccn1 | 48.9% (active) |
| Cn1c(=O)c2c(nc(NCCc3ccccc3)n2Cc2ccccc2)n(C)c1=O | -9.98% |
| Cc1nn(C)c(Cl)c1CN1CCC(n2nccc2NC(=O)C2CCCC2)CC1 | -36.2% |
| COc1cc(C(=O)OC2CCOC2=O)c([N+](=O)[O-])cc1OC (stereo unspecified) | 1.38% |
| O=C(Cn1cc(C(=O)C2CC2)c2ccccc21)Nc1ccccc1Cl | 26.6% (active) |
| CN(C)c1cc[n+](Cc2ccccc2)cc1 | 12.4% |
| CC(=O)N1CCCc2cc(S(=O)(=O)N3CCCC(C(=O)N4CCN(c5cccc(Cl)c5)CC4)C3)ccc21 (stereo unspecified) | 29.8% (active) |
| COc1ccc(Cn2c(-c3ccc(Cl)cc3)c[n+]3ccccc23)cc1 | -74.3% |
| CNc1ccc(SC#N)cc1 | -9.54% |
| COC(=O)Cc1[nH]n(-c2nc3ccccc3s2)c(=O)c1C(C)=Nc1ccc(OC)cc1 | 104% (active) |
| C/C(=N\Nc1ccc(Cl)nn1)c1ccccc1O | -26.7% |
| Cc1ccc(NC(=S)Nc2ccc(F)cc2)cc1 | -8.22% |
| CCN1/C(=C/C(=S)Nc2ccccc2)Sc2ccccc21 | -77.3% |
| O=C(O)CCCn1cc(NC(=O)COc2cccc(Cl)c2)cn1 | 6.24% |
| CN(c1ccc2nc3ccccc3c(=O)n2n1)C1CCCCC1 | 101% (active) |
| O=C(Nc1ccnn1C1CCN(C/C=C/c2ccc(F)cc2)CC1)C1CCCC1 | -63.4% |
| CCC(Cc1ccccc1)NC(=O)C1CCCCC1 (stereo unspecified) | -4.89% |

| SMILES | inhibition |
| --- | --- |
| O=C(NC1CCN(C(=S)Nc2ccc(Cl)cc2)CC1)C1CCCCC1 | -1.08% |
| Cc1cc2[nH]ncc2cc1NC(=S)NC(=O)c1ccccc1 | -34.9% |
| CCCCNc1nc2c(c(=O)n(C)c(=O)n2C)n1Cc1cccc(OC)c1 | 36.1% (active) |
| O=c1c2ccccc2nc2n1C(CSCc1cccc(C(F)(F)F)c1)CS2 (stereo unspecified) | 24.2% |
| CC(=O)Nc1ccc(NC(=O)c2ccc3c(c2)C(=O)N(c2ccccc2C)C3=O)cc1 | 3.62% |
| Cc1ccc(S(=O)(=O)N(Cc2cc3ccccc3[nH]c2=O)CC2CCCO2)cc1 (stereo unspecified) | 1.8% |
| C=CCOC(=O)C1=C[C@@H](c2ccc3c(c2)OCO3)C[C@@H](OCCCCO)O1 | -7.34% |
| COc1ccc(C(=O)NCc2nnc(SCCOc3ccccc3)n2C)cc1 | -33.1% |
| COc1ccc(OC)c(Cc2cnc3nc(N)nc(N)c3c2C)c1 | 14.4% |
| Cc1cccc(NS(=O)(=O)c2ccc(-c3cnc(C4CC4)o3)cc2)c1 | -40.9% |
| CN1C(CC(=O)Nc2ccc(Br)cc2)c2ccccc2CC1(C)C (stereo unspecified) | -37.9% |
| O=C(Nc1nc2ccc([N+](=O)[O-])cc2s1)c1ccc(S(=O)(=O)N2CCCc3ccccc32)cc1 | 65.8% (active) |
| Cc1ccsc1C(=O)OCC(=O)c1cc(C)n(CC2CCCO2)c1C (stereo unspecified) | 104% (active) |
| CCCCC(=O)NC(c1ccc(OC)c(OC)c1)c1ccc2cccnc2c1O (stereo unspecified) | 53.4% (active) |
| O=[N+]([O-])c1ccc(N2CCN(CC(O)COc3ccccc3)CC2)cc1 (stereo unspecified) | -30.2% |
| CC(=O)/C(=N\Nc1ccc(Cl)cc1Cl)Sc1cccc2cccnc12 | -140% |
| N#CC(C#N)=CN=c1ccn(Cc2ccc(Cl)cc2Cl)cc1 | -5.79% |
| O=C(C[C@H]1C/C=C\C[C@@H](NC(=O)OCC2c3ccccc3-c3ccccc32)C(=O)O[C@@H](c2ccccc2)CNC1=O)N[C@H](CO)Cc1ccccc1 | -44.6% |
| CC(C)OCC(O)CN1CCN(C(c2ccccc2)c2ccccc2)CC1 (stereo unspecified) | -21.2% |
| CC(C)C(=O)Nc1nnc(SCC(=O)N2C(C)CCCC2C)s1 (stereo unspecified) | -26.6% |
| Brc1c(CSc2nncc3ccccc23)nc2ccccn12 | 1.67% |
| Cc1onc(-c2ccccc2)c1C(=O)Nc1ccccc1C#N | -19.9% |
